Results as given in ChEMBL document CHEMBL4513146, “CO-ADD screening of Karazin Kharkiv National University (Ukraine) compounds”.
Measured potencies and affinities stand elsewhere.

Legend:
Staphylococcus aureus = settings: Concentration 32 ug.mL-1;; ASSAY_TEST Inhibition of Bacterial Growth; detection method Absorption (OD600); MEDIA CAMHB; plate type 384well; NBS; CORNING #3640; time 18 hr
Escherichia coli = settings: Concentration 32 ug.mL-1;; ASSAY_TEST Inhibition of Bacterial Growth; detection method Absorption (OD600); MEDIA CAMHB; plate type 384well; NBS; CORNING #3640; time 18 hr

| Structure (SMILES) | Inhibition (Staphylococcus aureus) [%] | Inhibition (Escherichia coli) [%] |
| --- | --- | --- |
| COc1cccc(Cn2nc3n(CCC(=O)NC4CCCCC4)c(=O)c4ccccc4n3c2=O)c1 | 6.84 | -3.05 |
| COc1ccc(-n2ccn3c(-c4ccc([N+](=O)[O-])cc4)nnc3c2=O)cc1Cl | 17.28 | 1.52 |
| COc1ccc(CN(c2cc(C)cc(C)c2)S(=O)(=O)c2cccn3c(C)nnc23)cc1 | -21.45 | -2.42 |
| COc1ccc(C(=O)CSc2nnc3c(=O)n(-c4ccccc4)ccn23)cc1OC | -10.93 | -14.26 |
| O=C(CSc1nnc2c3cc(-c4ccccc4)nn3ccn12)NCc1ccc(Cl)cc1 | 6.91 | -1.12 |
| COc1ccc(NC(=O)CSc2nnc3ccc(C(=O)Nc4cccc(F)c4)cn23)cc1 | 8.78 | 3.37 |
| O=C(CCc1nnc2ccc(-c3ccc(Cl)cc3)nn12)NCc1ccc(F)cc1Cl | 11.56 | -1.56 |
| COc1ccccc1NC(=O)Cn1nc2c(Sc3ccccc3)nccn2c1=O | -14.27 | -3.78 |
| O=C(Cn1nc2ccc(Sc3ccccc3)nn2c1=O)N1CCN(c2ccc(F)cc2)CC1 | 9.78 | 1.58 |
| Cc1ccccc1Oc1nc2ccccc2n2c(=O)n(CC(=O)Nc3ccccc3C(F)(F)F)nc12 | -0.26 | -3.73 |
| Cc1cc(C)c(NC(=O)Cn2nc3c4cc(-c5ccc(F)cc5)nn4ccn3c2=O)c(C)c1 | 12.62 | 1.69 |
| O=c1c2nnc(-c3cccc([N+](=O)[O-])c3)n2ccn1-c1ccc(F)cc1 | 13.28 | -1.02 |
| CSc1cccc(NC(=O)Cn2nc3c(Sc4ccccc4)nccn3c2=O)c1 | -5 | -10.44 |
| COC(=O)c1cccc(NC(=O)Cn2nc3c(N4CCCCCC4)nccn3c2=O)c1 | -4.81 | -10.52 |
| Cc1ccc(NC(=O)CSc2nnc3c4cc(-c5ccccc5)nn4ccn23)c(C)c1 | -9.27 | -11.37 |
| O=C(Cn1nc2c(N3CCOCC3)nccn2c1=O)NCc1cc(F)cc(F)c1 | 7.03 | -4.76 |
| Cc1cc(Nc2ccc(F)cc2)nc2nn(CCc3ccccc3)c(=O)n12 | 4.62 | -5.44 |

| Structure (SMILES) | Inhibition (Staphylococcus aureus) [%] | Inhibition (Escherichia coli) [%] |
| --- | --- | --- |
| COc1cc(NC(=O)Cn2nc3ccc(SC(C)C)nn3c2=O)cc(OC)c1 | -7.38 | -2.23 |
| Cc1cc(C)cc(Nc2nc(C)cc3nn(CC(=O)Nc4ccc(C)c(F)c4)c(=O)n23)c1 | 9.64 | -0.61 |
| Cc1ccc(CNC(=O)c2ccc3nn(CC(=O)Nc4ccc(C(F)(F)F)cc4)c(=O)n3c2)cc1 | -2.47 | -0.22 |
| CCc1ccc(NC(=O)Cn2nc3c4cc(-c5ccc(C)c(C)c5)nn4ccn3c2=O)cc1 | 1.77 | -6.18 |
| Cc1ccccc1Nc1cc(C)n2c(=O)n(CCc3ccccc3)nc2n1 | -11.65 | -1.35 |
| O=C(CSc1nnc2ccc(C(=O)NCc3ccccc3)cn12)Nc1ccccc1Br | 7.29 | -1.34 |
| O=C(Cn1nc2c3cc(-c4ccc(F)cc4)nn3ccn2c1=O)Nc1ccccc1 | -11.01 | -1.34 |
| Cc1ccc(NC(=O)CSc2nnc3ccc(C(=O)Nc4cccc(F)c4)cn23)c(C)c1 | 12.19 | -1.6 |
| O=c1c2nnc(SCc3ccccc3Cl)n2ccn1-c1ccc(F)cc1 | 8.27 | -4.39 |
| CCCCNC(=O)Cn1nc2n(Cc3ccco3)c(=O)c3sccc3n2c1=O | 2.23 | -5.07 |
| CCc1ccccc1NC(=O)CSc1nnc2c(=O)n(-c3ccccc3)ccn12 | 10.95 | -0.17 |
| Cc1ccc(C)c(NC(=O)Cn2nc3c(SCc4ccc(Cl)cc4)nccn3c2=O)c1 | 7.31 | -3.74 |
| CCc1ccccc1NC(=O)Cn1nc2cc(C)nc(Nc3ccc(F)c(C)c3)n2c1=O | -15.94 | -1.7 |
| COc1cccc(C(=O)Cn2nc3n(CCC(C)C)c(=O)c4sccc4n3c2=O)c1 | -4.77 | -5.88 |
| N#Cc1ccccc1NC(=O)Cn1nc2c(Oc3ccccc3)nccn2c1=O | 8.21 | 1.56 |
| CC(=O)c1ccc(NC(=O)Cn2nc3c(SC4CCCCC4)nccn3c2=O)cc1 | 3.51 | -2.6 |
